Reference: PubChem BioAssay AID588773 (The Scripps Research Institute Molecular Screening Center, 2011)
The source made the active and inactive calls.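 How the source made its calls: active means inhibition of plasma PAF acetylhydrolase at a set limit or more at 0.1 µM, with tenfold selectivity over all off-targets; inactive means inhibition below the limit or weaker selectivity.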

Experiment: pPAFAH inhibition and serine hydrolase selectivity, late-stage follow-up, selectivity assay for pPAFAH inhibitor project, biochemical, gel-based, FP-Rh fluorescence, mouse, HTS hit compounds (AID 588773)
Conditions: gel-based competitive ABPP, proteome, MW 32 kDa protein, at 10 µM

outcome, inactive:
O=C(Oc1nsnc1N1CCOCC1)N1CCOCC1
O=C(Oc1ccc(Oc2ccccc2)cc1)N1CCC(O)CC1
O=C(CCCSc1ccc(Cl)cc1)Nc1cc(S(=O)(=O)N2CCOCC2)ccc1O
O=C(Oc1ccc(-c2ccccc2)cc1)N1CCCCC1
CCCCOC(=O)c1ccc(OC(=O)N2CCOCC2)cc1
O=C(/C=C/c1cccs1)c1cc(Br)ccc1OC(=O)N1CCOCC1
O=C(Oc1ccc(-c2ccccc2)cc1)N1CCOCC1
